Residue numbers refer to the chain shown, from its start.
Tests used:
Test in all cases: PBM; 200 nM protein, PBS
Conditions in all cases: dsDNA, one strand shown
VENTX [1] = biological target: T1, VENTX (Homo sapiens, UniProt O95231 78-163, R121Q)
T1 sequence: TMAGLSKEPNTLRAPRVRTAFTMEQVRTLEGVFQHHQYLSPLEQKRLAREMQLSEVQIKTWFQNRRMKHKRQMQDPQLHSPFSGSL

VENTX [2] = biological target: T2, VENTX (Homo sapiens, UniProt O95231 78-163, Y115F)
T2 sequence: T1 sequence with Y38F, Q44R

HOXB9 [3] = biological target: HOXB9 (Homo sapiens, UniProt P17482 171-250, T197M)
HOXA4 [4] = biological target: HOXA4 (Homo sapiens, UniProt Q00056 201-287, W262R)
HOXC9 [5] = biological target: HOXC9 (Homo sapiens, UniProt P31274 178-260, K195R)
HOXA4 [6] = biological target: HOXA4 (Homo sapiens, UniProt Q00056 201-287, R217L)
HOXB9 [7] = biological target: HOXB9 (Homo sapiens, UniProt P17482 171-250)
HOXC9 [8] = biological target: HOXC9 (Homo sapiens, UniProt P31274 178-260)
HOXC9 [9] = biological target: HOXC9 (Homo sapiens, UniProt P31274 178-260, R193K)
HOXA4 [10] = biological target: HOXA4 (Homo sapiens, UniProt Q00056 201-287)
HOXB9 [11] = biological target: HOXB9 (Homo sapiens, UniProt P17482 171-250, R186Q)
HOXC9 [12] = biological target: HOXC9 (Homo sapiens, UniProt P31274 178-260, R222W)
HOXA4 [13] = biological target: HOXA4 (Homo sapiens, UniProt Q00056 201-287, W262F)
VENTX [14] = biological target: T3, VENTX (Homo sapiens, UniProt O95231 78-163)
T3 sequence: T1 sequence with Q44R

CRX = CRX (Homo sapiens, UniProt O43186 26-111, R41L)
HOXA7 [15] = biological target: HOXA7 (Homo sapiens, UniProt P31268 116-202)
HOXC10 [16] = biological target: HOXC10 (Homo sapiens, UniProt Q9NYD6 254-340)
HOXB6 [17] = biological target: HOXB6 (Homo sapiens, UniProt P17509 132-218, K202E)
MSX2 [18] = biological target: MSX2 (Homo sapiens, UniProt P35548 130-214, R199I)
HOXD13 [19] = biological target: HOXD13 (Homo sapiens, UniProt P35453 263-343, T313R)
HOXC10 [20] = biological target: HOXC10 (Homo sapiens, UniProt Q9NYD6 254-340, K271E)
MSX2 [21] = biological target: MSX2 (Homo sapiens, UniProt P35548 130-214)
MSX2 [22] = biological target: MSX2 (Homo sapiens, UniProt P35548 130-214, F161Y)
HOXA7 [23] = biological target: HOXA7 (Homo sapiens, UniProt P31268 116-202, W177C)
HOXB6 [24] = biological target: HOXB6 (Homo sapiens, UniProt P17509 132-218)
ALX4 = ALX4 (Homo sapiens, UniProt Q9H161 200-286, Q225E)
HOXD13 [25] = biological target: HOXD13 (Homo sapiens, UniProt P35453 263-343)
HOXD13 [26] = biological target: HOXD13 (Homo sapiens, UniProt P35453 263-343, T313A)
PAX4 [27] = biological target: T4, PAX4 (Homo sapiens, UniProt O43316 9-242)
T4 sequence: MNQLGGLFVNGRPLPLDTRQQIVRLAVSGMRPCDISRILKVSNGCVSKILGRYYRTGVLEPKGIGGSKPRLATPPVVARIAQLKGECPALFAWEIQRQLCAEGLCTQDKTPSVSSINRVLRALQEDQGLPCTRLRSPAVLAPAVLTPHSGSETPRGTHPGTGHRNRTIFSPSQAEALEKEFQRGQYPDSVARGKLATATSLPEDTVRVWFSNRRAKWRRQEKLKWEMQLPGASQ

PAX4 [28] = biological target: T5, PAX4 (Homo sapiens, UniProt O43316 9-242, R200K)
T5 sequence: T4 sequence with R192K

PAX4 [29] = biological target: T6, PAX4 (Homo sapiens, UniProt O43316 9-242, R200Q)
T6 sequence: T4 sequence with R192Q

PAX4 [30] = biological target: T7, PAX4 (Homo sapiens, UniProt O43316 9-242, F177V)
T7 sequence: T4 sequence with F169V

PAX4 [31] = biological target: T8, PAX4 (Homo sapiens, UniProt O43316 9-242, F177Y)
T8 sequence: T4 sequence with F169Y

PAX4 [32] = biological target: T9, PAX4 (Homo sapiens, UniProt O43316 9-242, R227W)
T9 sequence: T4 sequence with R219W

Chain of HOXC9 (Homo sapiens, UniProt P31274 178-260, K195R) (P31274 178-260 K195R): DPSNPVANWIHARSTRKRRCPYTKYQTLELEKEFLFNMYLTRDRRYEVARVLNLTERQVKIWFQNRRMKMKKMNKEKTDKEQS
Chain of HOXC10 (Homo sapiens, UniProt Q9NYD6 254-340, K271E) (Q9NYD6 254-340 K271E): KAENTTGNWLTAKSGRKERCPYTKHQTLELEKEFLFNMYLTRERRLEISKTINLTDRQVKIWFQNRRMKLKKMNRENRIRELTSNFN
Chain of HOXC9 (Homo sapiens, UniProt P31274 178-260, R222W) (P31274 178-260 R222W): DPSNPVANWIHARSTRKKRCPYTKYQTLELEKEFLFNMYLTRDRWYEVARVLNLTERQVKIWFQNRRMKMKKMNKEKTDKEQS
Chain of HOXB9 (Homo sapiens, UniProt P17482 171-250, T197M) (P17482 171-250 T197M): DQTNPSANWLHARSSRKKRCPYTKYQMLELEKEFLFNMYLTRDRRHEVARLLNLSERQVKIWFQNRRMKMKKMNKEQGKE
Chain of HOXC9 (Homo sapiens, UniProt P31274 178-260, R193K) (P31274 178-260 R193K): as the sequence (P31274 178-260 R222W) above, with R16K, W45R counted along it
Chain of HOXB9 (Homo sapiens, UniProt P17482 171-250, R186Q) (P17482 171-250 R186Q): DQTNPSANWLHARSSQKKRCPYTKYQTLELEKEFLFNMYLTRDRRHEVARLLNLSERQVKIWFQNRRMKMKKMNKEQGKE
Chain of HOXB9 (Homo sapiens, UniProt P17482 171-250) (P17482 171-250): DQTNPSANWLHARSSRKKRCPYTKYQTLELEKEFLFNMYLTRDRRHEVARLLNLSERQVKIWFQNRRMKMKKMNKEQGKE
Chain of HOXC9 (Homo sapiens, UniProt P31274 178-260) (P31274 178-260): as the sequence (P31274 178-260 R222W) above, with W45R counted along it
Chain of HOXC10 (Homo sapiens, UniProt Q9NYD6 254-340) (Q9NYD6 254-340): as the sequence (Q9NYD6 254-340 K271E) above, with E18K counted along it
Chain of HOXB6 (Homo sapiens, UniProt P17509 132-218) (P17509 132-218): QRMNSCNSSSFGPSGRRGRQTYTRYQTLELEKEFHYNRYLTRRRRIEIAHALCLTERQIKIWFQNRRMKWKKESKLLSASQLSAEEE
Chain of HOXA7 (Homo sapiens, UniProt P31268 116-202, W177C) (P31268 116-202 W177C): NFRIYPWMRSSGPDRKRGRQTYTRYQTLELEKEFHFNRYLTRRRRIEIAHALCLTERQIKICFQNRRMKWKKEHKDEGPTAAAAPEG
Chain of HOXA7 (Homo sapiens, UniProt P31268 116-202) (P31268 116-202): as the sequence (P31268 116-202 W177C) above, with C62W counted along it
Chain of HOXB6 (Homo sapiens, UniProt P17509 132-218, K202E) (P17509 132-218 K202E): as the sequence (P17509 132-218) above, with K71E counted along it
Chain of HOXD13 (Homo sapiens, UniProt P35453 263-343, T313R) (P35453 263-343 T313R): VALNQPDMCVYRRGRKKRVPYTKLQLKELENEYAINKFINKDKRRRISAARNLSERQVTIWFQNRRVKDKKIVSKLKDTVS
Chain of CRX (O43186 26-111 R41L): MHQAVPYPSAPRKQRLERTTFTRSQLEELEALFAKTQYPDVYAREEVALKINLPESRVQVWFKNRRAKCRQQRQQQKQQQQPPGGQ
Chain of MSX2 (Homo sapiens, UniProt P35548 130-214) (P35548 130-214): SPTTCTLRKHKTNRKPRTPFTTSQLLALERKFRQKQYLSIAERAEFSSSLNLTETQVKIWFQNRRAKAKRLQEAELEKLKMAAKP
Chain of HOXD13 (Homo sapiens, UniProt P35453 263-343) (P35453 263-343): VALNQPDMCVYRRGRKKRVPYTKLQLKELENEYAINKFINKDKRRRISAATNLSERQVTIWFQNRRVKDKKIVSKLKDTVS
Chain of HOXA4 (Homo sapiens, UniProt Q00056 201-287, R217L) (Q00056 201-287 R217L): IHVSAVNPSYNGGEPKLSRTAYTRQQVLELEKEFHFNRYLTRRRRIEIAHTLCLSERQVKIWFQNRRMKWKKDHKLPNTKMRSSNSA
Chain of MSX2 (Homo sapiens, UniProt P35548 130-214, R199I) (P35548 130-214 R199I): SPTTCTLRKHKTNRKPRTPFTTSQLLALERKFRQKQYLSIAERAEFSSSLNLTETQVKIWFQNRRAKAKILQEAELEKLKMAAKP
Chain of HOXD13 (Homo sapiens, UniProt P35453 263-343, T313A) (P35453 263-343 T313A): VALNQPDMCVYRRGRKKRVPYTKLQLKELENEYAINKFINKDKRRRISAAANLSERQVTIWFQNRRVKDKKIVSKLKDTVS
Chain of ALX4 (Q9H161 200-286 Q225E): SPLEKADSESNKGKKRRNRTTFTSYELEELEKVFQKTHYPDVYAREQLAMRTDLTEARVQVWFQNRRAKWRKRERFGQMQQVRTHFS
Chain of HOXA4 (Homo sapiens, UniProt Q00056 201-287) (Q00056 201-287): as the sequence (Q00056 201-287 R217L) above, with L17R counted along it
Chain of MSX2 (Homo sapiens, UniProt P35548 130-214, F161Y) (P35548 130-214 F161Y): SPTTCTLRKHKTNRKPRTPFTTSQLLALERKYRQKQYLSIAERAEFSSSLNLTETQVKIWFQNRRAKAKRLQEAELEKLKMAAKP
Chain of HOXA4 (Homo sapiens, UniProt Q00056 201-287, W262R) (Q00056 201-287 W262R): as the sequence (Q00056 201-287 R217L) above, with L17R, W62R counted along it
Chain of HOXA4 (Homo sapiens, UniProt Q00056 201-287, W262F) (Q00056 201-287 W262F): as the sequence (Q00056 201-287 R217L) above, with L17R, W62F counted along it

## AACCGATT
VENTX [1]
  binding signal: 10.1 upbm affinity estimate (log intensity, higher = more binding, comparable within an allelic series)
VENTX [2]
  binding signal: 10.3 upbm affinity estimate (log intensity, higher = more binding, comparable within an allelic series)

## CCCGGTTC
HOXB9 [3]
  binding signal: 8.56 upbm affinity estimate (log intensity, higher = more binding, comparable within an allelic series)
HOXA4 [4]
  binding signal: 9.88 upbm affinity estimate (log intensity, higher = more binding, comparable within an allelic series)
HOXC9 [5]
  binding signal: 9.5 upbm affinity estimate (log intensity, higher = more binding, comparable within an allelic series)
HOXA4 [6]
  binding signal: 9.82 upbm affinity estimate (log intensity, higher = more binding, comparable within an allelic series)
HOXB9 [7]
  binding signal: 8.35 upbm affinity estimate (log intensity, higher = more binding, comparable within an allelic series)
HOXC9 [8]
  binding signal: 9.62 upbm affinity estimate (log intensity, higher = more binding, comparable within an allelic series)
HOXC9 [9]
  binding signal: 9.59 upbm affinity estimate (log intensity, higher = more binding, comparable within an allelic series)
HOXA4 [10]
  binding signal: 9.74 upbm affinity estimate (log intensity, higher = more binding, comparable within an allelic series)
HOXB9 [11]
  binding signal: 8.47 upbm affinity estimate (log intensity, higher = more binding, comparable within an allelic series)
HOXC9 [12]
  binding signal: 9.68 upbm affinity estimate (log intensity, higher = more binding, comparable within an allelic series)
HOXA4 [13]
  binding signal: 9.9 upbm affinity estimate (log intensity, higher = more binding, comparable within an allelic series)

## CTAATCGC
VENTX [1]
  binding signal: 11.2 upbm affinity estimate (log intensity, higher = more binding, comparable within an allelic series)
VENTX [14]
  binding signal: 12.3 upbm affinity estimate (log intensity, higher = more binding, comparable within an allelic series)
VENTX [2]
  binding signal: 11.3 upbm affinity estimate (log intensity, higher = more binding, comparable within an allelic series)
CRX
  binding signal: 11.6 upbm affinity estimate (log intensity, higher = more binding, comparable within an allelic series)

## ATTTAATG
HOXB9 [3]
  binding signal: 10.2 upbm affinity estimate (log intensity, higher = more binding, comparable within an allelic series)
HOXC9 [5]
  binding signal: 13.1 upbm affinity estimate (log intensity, higher = more binding, comparable within an allelic series)
HOXA7 [15]
  binding signal: 11.3 upbm affinity estimate (log intensity, higher = more binding, comparable within an allelic series)
HOXC10 [16]
  binding signal: 12.4 upbm affinity estimate (log intensity, higher = more binding, comparable within an allelic series)
HOXB6 [17]
  binding signal: 10.1 upbm affinity estimate (log intensity, higher = more binding, comparable within an allelic series)
HOXB9 [7]
  binding signal: 12.3 upbm affinity estimate (log intensity, higher = more binding, comparable within an allelic series)
HOXC9 [8]
  binding signal: 13 upbm affinity estimate (log intensity, higher = more binding, comparable within an allelic series)
MSX2 [18]
  binding signal: 11.4 upbm affinity estimate (log intensity, higher = more binding, comparable within an allelic series)
HOXD13 [19]
  binding signal: 10.7 upbm affinity estimate (log intensity, higher = more binding, comparable within an allelic series)
HOXC9 [9]
  binding signal: 13 upbm affinity estimate (log intensity, higher = more binding, comparable within an allelic series)
HOXC10 [20]
  binding signal: 12.2 upbm affinity estimate (log intensity, higher = more binding, comparable within an allelic series)
MSX2 [21]
  binding signal: 12.2 upbm affinity estimate (log intensity, higher = more binding, comparable within an allelic series)
HOXB9 [11]
  binding signal: 12.1 upbm affinity estimate (log intensity, higher = more binding, comparable within an allelic series)
HOXC9 [12]
  binding signal: 11.2 upbm affinity estimate (log intensity, higher = more binding, comparable within an allelic series)
MSX2 [22]
  binding signal: 12 upbm affinity estimate (log intensity, higher = more binding, comparable within an allelic series)
HOXA7 [23]
  binding signal: 8.91 upbm affinity estimate (log intensity, higher = more binding, comparable within an allelic series)
HOXB6 [24]
  binding signal: 11.9 upbm affinity estimate (log intensity, higher = more binding, comparable within an allelic series)

## ATTTATTG
HOXB9 [3]
  binding signal: 9.87 upbm affinity estimate (log intensity, higher = more binding, comparable within an allelic series)
HOXC9 [5]
  binding signal: 12.5 upbm affinity estimate (log intensity, higher = more binding, comparable within an allelic series)
HOXC10 [16]
  binding signal: 12.4 upbm affinity estimate (log intensity, higher = more binding, comparable within an allelic series)
ALX4
  binding signal: 11.2 upbm affinity estimate (log intensity, higher = more binding, comparable within an allelic series)
HOXB9 [7]
  binding signal: 11.9 upbm affinity estimate (log intensity, higher = more binding, comparable within an allelic series)
HOXC9 [8]
  binding signal: 12.7 upbm affinity estimate (log intensity, higher = more binding, comparable within an allelic series)
HOXD13 [19]
  binding signal: 10.9 upbm affinity estimate (log intensity, higher = more binding, comparable within an allelic series)
HOXC9 [9]
  binding signal: 12.6 upbm affinity estimate (log intensity, higher = more binding, comparable within an allelic series)
HOXD13 [25]
  binding signal: 12.2 upbm affinity estimate (log intensity, higher = more binding, comparable within an allelic series)
HOXC10 [20]
  binding signal: 11.7 upbm affinity estimate (log intensity, higher = more binding, comparable within an allelic series)
HOXD13 [26]
  binding signal: 12 upbm affinity estimate (log intensity, higher = more binding, comparable within an allelic series)
HOXB9 [11]
  binding signal: 11.6 upbm affinity estimate (log intensity, higher = more binding, comparable within an allelic series)
HOXC9 [12]
  binding signal: 11.2 upbm affinity estimate (log intensity, higher = more binding, comparable within an allelic series)

## GACATTAA
HOXB9 [3]
  binding signal: 10 upbm affinity estimate (log intensity, higher = more binding, comparable within an allelic series)
HOXC9 [5]
  binding signal: 12.6 upbm affinity estimate (log intensity, higher = more binding, comparable within an allelic series)
HOXA7 [15]
  binding signal: 11.2 upbm affinity estimate (log intensity, higher = more binding, comparable within an allelic series)
HOXB6 [17]
  binding signal: 10 upbm affinity estimate (log intensity, higher = more binding, comparable within an allelic series)
HOXB9 [7]
  binding signal: 11.8 upbm affinity estimate (log intensity, higher = more binding, comparable within an allelic series)
HOXC9 [8]
  binding signal: 12.6 upbm affinity estimate (log intensity, higher = more binding, comparable within an allelic series)
HOXC9 [9]
  binding signal: 12.5 upbm affinity estimate (log intensity, higher = more binding, comparable within an allelic series)
HOXC10 [20]
  binding signal: 11.9 upbm affinity estimate (log intensity, higher = more binding, comparable within an allelic series)
HOXB9 [11]
  binding signal: 11.6 upbm affinity estimate (log intensity, higher = more binding, comparable within an allelic series)
HOXC9 [12]
  binding signal: 10.9 upbm affinity estimate (log intensity, higher = more binding, comparable within an allelic series)
HOXA7 [23]
  binding signal: 8.93 upbm affinity estimate (log intensity, higher = more binding, comparable within an allelic series)
HOXB6 [24]
  binding signal: 11.7 upbm affinity estimate (log intensity, higher = more binding, comparable within an allelic series)

## ACCGTTTA
VENTX [1]
  binding signal: 10.1 upbm affinity estimate (log intensity, higher = more binding, comparable within an allelic series)
VENTX [2]
  binding signal: 10.1 upbm affinity estimate (log intensity, higher = more binding, comparable within an allelic series)
PAX4 [27]
  binding signal: 10.4 upbm affinity estimate (log intensity, higher = more binding, comparable within an allelic series)

## CGCATTAA
VENTX [1]
  binding signal: 10.5 upbm affinity estimate (log intensity, higher = more binding, comparable within an allelic series)
PAX4 [28]
  binding signal: 11.7 upbm affinity estimate (log intensity, higher = more binding, comparable within an allelic series)
VENTX [2]
  binding signal: 10.6 upbm affinity estimate (log intensity, higher = more binding, comparable within an allelic series)
PAX4 [27]
  binding signal: 12.1 upbm affinity estimate (log intensity, higher = more binding, comparable within an allelic series)
PAX4 [29]
  binding signal: 11.6 upbm affinity estimate (log intensity, higher = more binding, comparable within an allelic series)
PAX4 [30]
  binding signal: 10.4 upbm affinity estimate (log intensity, higher = more binding, comparable within an allelic series)
PAX4 [31]
  binding signal: 11 upbm affinity estimate (log intensity, higher = more binding, comparable within an allelic series)
PAX4 [32]
  binding signal: 10.9 upbm affinity estimate (log intensity, higher = more binding, comparable within an allelic series)
CRX
  binding signal: 10.9 upbm affinity estimate (log intensity, higher = more binding, comparable within an allelic series)
